Results reported in PubChem BioAssay (NCI).
About 79,000 compounds went through this panel and 15% of them were active in at least one assay; those are over-represented in the sample as a whole. No stated cut-off is given here; in the data, active means growth inhibition above about 70%; inactive means the rest.

Tests used:
[1] = NCI Yeast Anticancer Drug Screen. Data for the rad50 strain (AID 155);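 further: 0% = growth of vehicle-only cultures of the same strain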; conditions: S. cerevisiae rad50 strain growth inhibition; at 50.0 µM; stronger effect = higher value
How it was run: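 A DNA repair-deficient yeast mutant serves as the test organism; compound-induced growth inhibition is calculated against vehicle-treated cells.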

[2] = NCI Yeast Anticancer Drug Screen. Data for the mec2-1 strain (AID 157); conditions: S. cerevisiae mec2-1 strain, at 50.0 µM, stronger effect = higher value
How it was run: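 Strain: mec2-1 (DNA repair/cell cycle alteration). Compound exposure, then growth measured; inhibition expressed relative to vehicle.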

[3] = NCI Yeast Anticancer Drug Screen. Data for the sgs1 mgt1 strain (AID 161);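 further: 0% = growth of cultures given vehicle only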; conditions: S. cerevisiae sgs1 mgt1 strain, at 50.0 µM, stronger effect = higher value
How it was run: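 Mutant yeast exposed to compound; growth scored against vehicle-only wells.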

[4] = NCI Yeast Anticancer Drug Screen. Data for the cln2 rad14 strain (AID 165);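 further: 0% = growth equal to vehicle treated cultures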; conditions: S. cerevisiae cln2 rad14 strain, at 50.0 µM, stronger effect = higher value
How it was run: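 Compounds are applied to the cln2 rad14 yeast strain, and growth is then compared with that of vehicle-treated cultures to give inhibition.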

[5] = NCI Yeast Anticancer Drug Screen. Data for the bub3 strain (AID 167); conditions: S. cerevisiae bub3 mutant strain, at 50.0 µM, stronger effect = higher value
How it was run: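 Inhibition values come from growth of compound-treated mutant yeast normalised to vehicle-treated controls.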

[6] = NCI Yeast Anticancer Drug Screen. Data for the mlh1 rad18 strain (AID 175); conditions: S. cerevisiae mlh1 rad18 strain growth inhibition; at 50.0 µM; stronger effect = higher value
How it was run: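 Read-out is yeast growth inhibition, calculated against vehicle-only controls. The compound was applied to a strain engineered with DNA damage repair alterations.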

Measured: growth inhibition

O=c1cccc(O)[nH]1
inactive: [1] -14.8% | [2] -17.6% | [3] -15.1% | [4] -0.15% | [5] -15.7% | [6] -8.85%

CCCC1(C(OC)OC)NC(=O)N(Cc2ccccc2)C1=O (stereo unspecified)
inactive: [1] 4.45% | [2] -5.15% | [3] 5.15% | [4] -19.7% | [5] -2.1% | [6] 4.75%

ClCC1COC(CCc2ccccc2)O1 (stereo unspecified)
inactive: [1] 18.4% | [2] -3.5% | [3] -10.9% | [4] 64.2% | [5] 3.1% | [6] 7.7%

CS(=O)(=O)OCCCCOS(C)(=O)=O
inactive: [1] -9.5% | [2] -23.9% | [3] 8.55% | [4] 2% | [5] 12.1% | [6] 0.05%

CNC(=O)c1ccccc1CC1(O)CCCC1
inactive: [1] -9.85% | [2] -15.5% | [3] -0.5% | [4] 8.5% | [5] -9.75% | [6] -25.1%

CCCCCCCCCCCCCCCCCCCOc1ccc(OCCCCCCCC)cc1
inactive: [1] 40.8% | [2] -11.8% | [3] 17.6% | [4] -11.2% | [5] 3.4% | [6] 3%
